Experimental data from PubChem BioAssay (Tox21).
Values without a mark were called inactive. Activity calls are given as the source filed them. Calls come from the whole dose curve; as a rule, active = well fitted curve in the direction sought with a large enough effect in the repeat runs; inconclusive = weak or mixed curves; inactive = flat fitted curve, though single readings scatter.

Assay: qHTS assay to test for compound auto fluorescence at 590 nm (red) in HepG2 cell free culture (AID 720684)
Settings: cell-free medium autofluorescence, red 540/590 nm; series mostly up to 91.3 µM; fluorescence, % of Rose Bengal: at the top concentration
Summary of the method: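 Plate contents were MEM with 10% FBS plus test compound or DMSO, no cells. Fluorescence was recorded with 540 nm excitation and 590 nm emission.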
% is set by controls: 0 for no effect and ±100 for the full control effect.

SMILES	fluorescence, % of Rose Bengal	Potency
CCCCNS(=O)(=O)c1ccc(C)cc1	-0.0424%	–
O=C(Oc1ccccc1)Oc1ccccc1	0.0727%	–
OC1CCCc2ccccc21 (stereo not drawn)	0.0746%	–
OC[C@H]1O[C@H](O[C@H]2O[C@H](CO)[C@@H](O)[C@H](O)[C@H]2O)[C@H](O)[C@@H](O)[C@@H]1O	-0.247%	–
CC(C)CCCCCOC(=O)CCS	0.0634%	–
CCC(COC(=O)CCS)(COC(=O)CCS)COC(=O)CCS	0.0739%	–
CC(=O)OCC=C(C)C	0.237%	–
CCCCCCOC(=O)C(C)CC (stereo not drawn)	0.0248%	–
COC(=O)c1ccccc1C	-0.0804%	–
CN(C)Cc1cc(C(C)(C)C)c(O)c(C(C)(C)C)c1	0.104%	–
CC/C=C\CCCCCO	-0.0827%	–
Cc1ccc(N/N=c2\c(=O)cc/c(=N\Nc3ccc(S(=O)(=O)O)cc3)c2=O)c(C)c1	0.184%	–
O=C(/C=C/c1ccccc1)OC/C=C/c1ccccc1	0.0527%	–
CCC(=O)OC(=O)CC	-0.216%	–
COc1cc(S(=O)(=O)O)c(C)cc1N=Nc1c(O)ccc2cc(S(=O)(=O)O)ccc12	2.17%	–
O=[N+]([O-])c1cccc(C(F)(F)F)c1	0.0228%	–
CCO[Si](OCC)(OCC)OCC	0.0169% [at 95.7 µM]	–
Cc1ccc(-c2ccccc2)cc1	-0.247%	–
CN1CCCCC1CCN1c2ccccc2Sc2ccc(S(C)=O)cc21 (stereo not drawn)	–	inactive
C[Si](Cl)(c1ccccc1)c1ccccc1	-0.102%	–
NC(=S)NC(N)=S	0.109%	–
O=C(O)[C@H](O)[C@@H](O)[C@H](O[C@@H]1O[C@H](CO)[C@H](O)[C@H](O)[C@H]1O)[C@H](O)CO	0.117% [at 18.6 µM]	–
CCCCN(CCCC)CC(O)c1cc(Cl)cc2c1-c1ccc(Cl)cc1/C2=C/c1ccc(Cl)cc1 (stereo not drawn)	-0.104% [at 46 µM]	–
